SMILES strings stand for the structures. Active and inactive are the calls of the source.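 The calls were made as follows, unless noted: active = fluorescence slope higher than the sample average by over 3 SD (cut at about -0.22 in these data, passing the limit was not always enough); inactive = the rest.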

A short description of assay [1]: inhibitors of TNFa-induced NFkB p65 translocation, primary screen, imaging, HUVEC, MLSMR starter and 10KST1 sets (AID 438;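 active = inhibition above 20% together with a positive visual image hit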;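 also: compound added about 3h40 before a 20 min TNFalpha stimulation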;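 as to inhibition: signal is the nuclear over cytoplasmic p65 intensity ratio per well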). To be noted: HUVEC TNFa-induced p65 nuclear translocation; cell count: measured here: nuclei count (cytotoxicity indicator), at 2.08 µM unless noted; inhibition: at 2 µM, stronger effect = higher value unless noted.
Assay [2] can be described thus: endothelial E-selectin expression blockers – imaging, HUVEC, immunofluorescence, MLSMR starter and 10KST1 sets, primary screen (AID 487;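 active = visually confirmed hit in the image check and inhibition above 20%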;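 as to inhibition: signal is fraction of cell area covered by stained E-selectin grains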;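 as to nuclei count: 100% = median nuclei count of all wells on the same plate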). To be noted: HUVEC TNFalpha-induced E-selectin immunofluorescence imaging, at 2 µM; inhibition: stronger effect = higher value; nuclei count: measured here: cell number, toxicity.
The nature of assay [3]: Primary imaging screen for DUSP6 inhibitors that restore phospho-Erk in transfected HeLa cells, chemical complementation (AID 609;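 active = compounds giving at least 50% inhibition in the cell-based MKP-3 phosphatase rescue imaging test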;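 as to inhibition: phospho-Erk level distribution per well compared with pooled transfected vehicle control wells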). As to conditions: HeLa MKP-3 transfected, phospho-Erk imaging KS statistic, at 10 µM.
Assay [4] addresses Dual specificity protein phosphatase 6 (Homo sapiens) (UniProt Q16828). Described as above. As to conditions: HeLa MKP-3 transfected, phospho-Erk imaging KS statistic, at 10 µM, stronger effect = higher value.
The target in assay [5] is Voltage-gated potassium channel subunit beta-2 (Rattus norvegicus) (UniProt P62483). The assay is described as follows: inhibitors of rat Kvbeta2 reductase activity – biochemical, NADPH fluorescence, primary screen (AID 622).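 Also: slope of raw intensity against log time taken from 70 to 1610 s.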 As to conditions: recombinant KvBeta, 4-cyanobenzaldehyde reduction, at 10 µM, stronger effect = higher value.
Voltage-gated potassium channel subunit beta-2 (Rattus norvegicus), sequence (P62483 whole entry, looked up): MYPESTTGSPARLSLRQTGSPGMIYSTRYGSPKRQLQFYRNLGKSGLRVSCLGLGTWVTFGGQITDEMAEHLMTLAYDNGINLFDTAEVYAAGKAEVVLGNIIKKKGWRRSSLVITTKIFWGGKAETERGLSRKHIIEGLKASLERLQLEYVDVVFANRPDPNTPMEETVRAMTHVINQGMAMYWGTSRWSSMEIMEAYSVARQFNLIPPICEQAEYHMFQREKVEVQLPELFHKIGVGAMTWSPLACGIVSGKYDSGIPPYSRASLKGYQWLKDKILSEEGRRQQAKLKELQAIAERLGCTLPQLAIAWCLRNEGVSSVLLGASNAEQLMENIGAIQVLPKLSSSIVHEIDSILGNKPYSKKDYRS
Assay [6] has the same target. The experiment in a line: enhancers of rat Kvbeta2 NADPH turnover – biochemical, NADPH fluorescence, primary screen (AID 623;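 active = NADPH fluorescence slope more negative than the mean of all samples by about 3 SD, 99.7% confidence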;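 also: fluorescence intensity change per second fitted from 20 to 320 s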). As to conditions: Recombinant KvBeta, NADPH fluorescence decrease slope, 10 min; at 10 µM; stronger effect = lower value.
The target in assay [7] is Muscarinic acetylcholine receptor M4 (Homo sapiens) (UniProt P08173). The experiment in a line: M4-linked GIRK flux change, two-sided – cell-based, HEK293 M4/GIRK, thallium flux, BTC-AM, M4 allosteric agonist project, primary screen (AID 625;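 active = fluorescence slope after compound addition differing from the mean of all tested samples at 99.7% confidence, mostly higher but some lower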;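 also: thallium influx through GIRK channels coupled to M4 in HEK293 cells with BTC-AM dye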). To be noted: at 10 µM, actives lie on both sides.
Muscarinic acetylcholine receptor M4 (Homo sapiens), sequence (P08173 whole entry, looked up): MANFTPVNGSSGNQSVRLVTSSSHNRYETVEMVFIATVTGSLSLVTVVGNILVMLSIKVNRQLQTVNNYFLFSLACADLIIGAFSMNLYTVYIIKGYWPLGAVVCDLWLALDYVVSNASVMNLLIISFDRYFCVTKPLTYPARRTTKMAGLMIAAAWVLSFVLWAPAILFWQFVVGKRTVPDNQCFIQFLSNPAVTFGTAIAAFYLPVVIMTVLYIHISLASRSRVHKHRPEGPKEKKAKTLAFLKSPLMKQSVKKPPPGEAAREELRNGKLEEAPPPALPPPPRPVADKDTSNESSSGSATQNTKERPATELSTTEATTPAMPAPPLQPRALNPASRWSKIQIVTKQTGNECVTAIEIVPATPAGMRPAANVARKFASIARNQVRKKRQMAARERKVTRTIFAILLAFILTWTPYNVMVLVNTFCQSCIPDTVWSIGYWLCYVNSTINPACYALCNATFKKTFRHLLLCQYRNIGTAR
Assay [8] is described as follows: inhibitors of larval lipid processing in zebrafish, primary screen, whole organism, PED6 fluorescence, gall bladder and intestine (AID 686;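 active = a full or partial loss of lipid-probe fluorescence in the fish gall bladder, intestine or both, judged by eye; inactive = no fluorescence loss, or compound toxic to the fish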;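 also: larvae 5 to 7 days old with five fish per well; signal comes from phospholipase A2 cleavage of quenched PED6 carried via bile; overnight exposure to compound and PED6 before scoring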). As to conditions: Zebrafish larvae PED6 lipid processing, fluorescence scoring.
A short description of assay [9]: loss of swimming-algae plug formation – whole organism, Chlamydomonas reinhardtii, WT vs cilia-less mutant, absorbance, 96-well, primary screen (AID 463189;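 active = inhibition at or above 50% relative to wild type and mutant plate controls; inactive = inhibition below 50%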;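 also: 0% = wild type cc124 cells in DMSO and 100% = ciliumless bld1 mutant cells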). To be noted: Chlamydomonas reinhardtii gravitaxis, OD600 absorbance, 2 days; at 10 µM; stronger effect = higher value.
Assay [10] can be described thus: reduction of polyQ htt aggregates in cells – imaging, exon1htt(103Q)mCFP cells, high-content imaging, primary screen (AID 483;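 active = visual image review flags a hit and inhibition of aggregation exceeds 20%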;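 also: compound exposure lasted 3 days before fixation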;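 as to nuclei count: percent of the per-plate median nuclei count of sample wells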). As to conditions: exon1htt(103Q)mCFP cell line, aggregate imaging, at 2 µM; inhibition of aggregation: stronger effect = higher value; nuclei count: measured here: cell count, toxicity.
Assay [11] addresses Alpha-2C adrenergic receptor (Homo sapiens) (UniProt P18825). The assay is described as follows: compounds altering alpha2C-coupled GIRK flux – cell-based, HEK293 alpha2C/GIRK1/2, thallium flux, primary screen (AID 624;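 active = fluorescence slope after compound addition differing from the mean of all screened samples at 99.7% confidence, in either direction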;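 also: slope of fluorescence ratio to pre-addition baseline per second over 15 to 24 s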). As to conditions: thallium flux BTC fluorescence, at 10 µM, actives lie on both sides.
The nature of assay [12]: blockers of RIG-like receptor reporter activation – cell-based, Sendai virus stimulus, luciferase, 10K MLSCN set, TLR/RLR signaling modifier project, primary screen (AID 602276;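 active = inhibition at or above 50% at 10 µM; inactive = inhibition below 50%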;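 also: firefly luciferase from ISG56 promoter only with Renilla not read in this screen; 0% = Sendai virus plus DMSO and 100% = medium plus DMSO without virus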). To be noted: HEK293 RL24 IRF3 luciferase reporter, at 10 µM, stronger effect = higher value.
Assay [13] is described as follows: TLR3 IRF3 reporter activation blockers – cell-based, poly I:C stimulus, luciferase, 10K MLSCN set, primary screen (AID 602277;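 active = inhibition of the reporter signal at or above 50%; inactive = inhibition below 50%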). As to conditions: HEK293-TLR3 RL24 IRF3 luciferase reporter, at 10 µM, stronger effect = higher value.
The mark [14] stands for this setting: measured here: cell density z-score.
Where [15] appears, read: measured here: nuclear c-Myc green intensity z-score.
[16] abbreviates: measured here: nuclear pErk red intensity z-score, stronger effect = higher value.

Dual specificity protein phosphatase 6 (Homo sapiens), sequence (Q16828 whole entry, looked up): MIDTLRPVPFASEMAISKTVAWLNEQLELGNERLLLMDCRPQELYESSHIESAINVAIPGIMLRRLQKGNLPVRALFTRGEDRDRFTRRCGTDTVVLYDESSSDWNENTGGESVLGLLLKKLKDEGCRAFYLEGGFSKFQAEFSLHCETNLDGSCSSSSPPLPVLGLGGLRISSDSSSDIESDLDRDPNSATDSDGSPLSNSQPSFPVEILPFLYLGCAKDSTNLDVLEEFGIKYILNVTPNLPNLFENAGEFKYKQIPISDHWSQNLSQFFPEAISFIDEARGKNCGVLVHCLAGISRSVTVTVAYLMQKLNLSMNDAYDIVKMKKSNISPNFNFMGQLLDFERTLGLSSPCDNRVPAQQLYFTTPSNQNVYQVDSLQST
Alpha-2C adrenergic receptor (Homo sapiens), sequence (P18825 whole entry, looked up): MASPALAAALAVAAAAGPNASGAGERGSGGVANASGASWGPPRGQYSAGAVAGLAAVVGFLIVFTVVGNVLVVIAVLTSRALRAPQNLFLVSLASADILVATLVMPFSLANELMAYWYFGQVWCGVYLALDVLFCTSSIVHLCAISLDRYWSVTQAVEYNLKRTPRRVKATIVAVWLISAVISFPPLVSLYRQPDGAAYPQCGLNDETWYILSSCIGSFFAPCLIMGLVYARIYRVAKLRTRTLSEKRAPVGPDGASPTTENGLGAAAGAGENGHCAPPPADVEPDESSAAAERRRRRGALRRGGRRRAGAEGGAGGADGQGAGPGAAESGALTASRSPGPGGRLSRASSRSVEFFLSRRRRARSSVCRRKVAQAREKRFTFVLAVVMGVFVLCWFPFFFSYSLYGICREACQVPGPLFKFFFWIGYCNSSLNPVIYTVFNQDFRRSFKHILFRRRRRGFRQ

On to `OC1(c2ccc(F)cc2)CCNC1` (centres undefined), for which the cell count in assay [1] stood at 391. Moreover, the inhibition in assay [1] was -8% (inactive); in [2] it was -146% (inactive); in [4] it was 1.48% (inactive); in [9], 16.5% (inactive). For the same molecule, in assay [2], the nuclei count was 147%. Also, the z-score in [3] (setting [14]) was -0.692; in assay [3] (setting [15]), -1.09; in assay [3] (setting [16]), 1.31. Moreover, the fluorescence slope in [5] was -0.468 (inactive); in assay [7], 0.00482 (inactive). In assay [6], the NADPH fluorescence slope is -0.000119 (inactive). Also, in [8], the outcome was inactive.

On to `C=CCOC(=O)C1=C(C)OC(N)=C(C#N)C12C(=O)N(CN1CCOCC1)c1ccccc12` (centres undefined), for which the cell count in assay [1] came out at 388. Also, the inhibition is 0.7% (inactive) in [1], -73.4% (inactive) in assay [2], -4.59% (inactive) in assay [4] and 39.6% (inactive) in [9]. Further, in [2], the nuclei count came to 88.4%. The z-score is -0.108 in assay [3] (setting [14]), 0.314 in [3] (setting [15]) and 1.06 in [3] (setting [16]). In addition, the fluorescence slope in assay [5] was -0.515 (inactive); in assay [7], 0.00467 (inactive). In addition, the NADPH fluorescence slope in assay [6] was 2.9e-05 (inactive). The outcome in assay [8] was inactive.

In assay [1], `CCCCNC(=O)Nc1ccc(C(O)(C(=O)OC)C(F)(F)F)cc1` (centres undefined) displayed a cell count of 632. Also, the inhibition was -8.8% (inactive) in assay [1], 7.1% (inactive) in assay [2], 18.4% (inactive) in [4] and 8.19% (inactive) in assay [9]. Moreover, the nuclei count in [2] amounted to 154%. Moreover, the z-score in assay [3] (setting [14]) was 0.744; in [3] (setting [15]), -1.2; in assay [3] (setting [16]), 0.72. Besides, the fluorescence slope in assay [5] was -0.482 (inactive); in [7], 0.00513 (inactive). In addition, in assay [6], the NADPH fluorescence slope is -4.8e-05 (inactive). In addition, in assay [8], the molecule was called inactive.

For the molecule `CCCCn1c(C)c(C(=O)OCC)c2c(CN3CCOCC3)c(O)ccc21`, the cell count in assay [1] was 702. Further, the inhibition in assay [1] was 0.6% (inactive); in [2], -44.3% (inactive); in [12], 11.9% (inactive); in [13], 19.2% (inactive). Besides, in assay [10], the inhibition of aggregation was -0.7% (inactive). Also, the nuclei count in assay [10] stood at 82.8%; in [2], 100%. Further, in assay [5], the fluorescence slope is -0.373 (inactive). Also, the NADPH fluorescence slope in assay [6] was -2.7e-05 (inactive). Besides, the slope in assay [11] was 0.00475 (inactive).

Molecule `COc1ccc(C2SCC(=O)Nc3c2c(=O)[nH]n3C2CCCCCC2)cc1` (centres undefined) gave a cell count in [1] of 564. Besides, the inhibition was -7.2% (inactive) in assay [1], 70.4% (inactive) in assay [2], 2.71% (inactive) in assay [4] and 29.9% (inactive) in assay [9]. In [2], this molecule showed a nuclei count of 96%. For the same molecule, the z-score is 1.06 in assay [3] (setting [14]), 0.0384 in assay [3] (setting [15]) and -1.4 in assay [3] (setting [16]). Besides, the fluorescence slope in assay [5] is -0.478 (inactive); in [7], 0.007 (inactive). For the same molecule, the NADPH fluorescence slope in assay [6] was -3e-05 (inactive). In addition, the outcome in assay [8] was inactive.

With `COc1ccc(C2SCC(=O)Nc3c2c(=O)[nH]n3C2CCCCC2)cc1` (centres undefined), in [1], the cell count came to 380. The inhibition in assay [1] is -8.8% (inactive); in assay [2], -197% (inactive); in assay [4], 14% (inactive); in assay [9], 6.02% (inactive). The same molecule had a nuclei count in assay [2] of 138%. The z-score in assay [3] (setting [14]) was 0.845; in [3] (setting [15]) it was -1.45; in [3] (setting [16]) it was -0.612. Further, the fluorescence slope in [5] is -0.479 (inactive); in [7], 0.00663 (inactive). In [6], the NADPH fluorescence slope was -0.000101 (inactive). The result in assay [8] was inactive.

`CN1CCc2c(c(N3CCCCC3)nc3n[nH]c(N)c23)C1` had a cell count in assay [1] of 496. In addition, the inhibition in assay [1] was -17.1% (inactive); in assay [2], -154% (inactive); in assay [4] it was 21.4% (inactive); in assay [9] it was -3.54% (inactive). Besides, the nuclei count in assay [2] is 127%. Besides, the z-score in assay [3] (setting [14]) was 1.06; in assay [3] (setting [15]), -1.56; in assay [3] (setting [16]) it was 0.455. The fluorescence slope in assay [5] was -0.463 (inactive); in assay [7], 0.00409 (inactive). The NADPH fluorescence slope in assay [6] is -8.3e-05 (inactive). Also, the result in assay [8] was inactive.

These data come from PubChem BioAssay.
